Laboratory results: PubChem BioAssay AID1159580 (chemical genetic matrix, 2015)
Hit rate of the full screen: of about 5,500 compounds, about 2,000 (36%) were called active. About 18% were inconclusive and are not listed. Cut-off read from the data, not from the text of the source: active = normalized growth mostly below about 0.91 (no sharp cut-off); inconclusive = no clear call, values can overlap the other calls; inactive = mostly above about 0.92. This is one part of the list.

Experiment: chemical genetic growth profiling, strain panel (AID 1159580);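 note: tested at 20 µM; growth read once vehicle control cultures reached saturation at 30 °C; 1 = growth at the plate median or of vehicle wells; lower values mean less growth of the strain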
Settings: S. cerevisiae deletion strains, growth OD

Measured: normalized growth

COc1ccc2c(=O)ccoc2c1
inactive: locus YAL013W, strain DEP1, active compounds read low 1.02 | locus YAL021C, strain ccr4, active compounds read low 1.02 | locus YAL026C, strain drs2, active compounds read low 1.02 | locus YAL030W, strain snc1, active compounds read low 1.01 | locus YBL061C, strain skt5, active compounds read low 1.01 | locus YBR009C, strain hhf1, active compounds read low 1.02 | locus YBR021W, strain FUR4, active compounds read low 0.979 | locus YBR023C, strain chs3, active compounds read low 1.02 | locus YBR171W, strain sec66, active compounds read low 1.04 | locus YBR229C, strain ROT2, active compounds read low 1.01 | locus YBR231C, strain swc5, active compounds read low 1.01 | locus YBR279W, strain paf1, active compounds read low 1.02 | locus YCL011C, strain gbp2, active compounds read low 1.02 | locus YCL016C, strain dcc1, active compounds read low 1.02 | locus YCL029C, strain bik1, active compounds read low 1.01 | locus YCL061C, strain MRC1, active compounds read low 1.02 | locus YCL069W, strain vba3, active compounds read low 1.02 | locus YCR088W, strain abp1, active compounds read low 1.03 | locus YDL005C, strain med2, active compounds read low 1.02 | locus YDL035C, strain GPR1, active compounds read low 1 | locus YDL040C, strain nat1, active compounds read low 1.02 | locus YDL074C, strain BRE1, active compounds read low 1.02 | locus YDL101C, strain DUN1, active compounds read low 1.02 | locus YDL134C, strain PPH21, active compounds read low 1.02 | locus YDL185W, strain tfp1, active compounds read low 1.01 | locus YDL192W, strain arf1, active compounds read low 1.01 | locus YDR001C, strain nth1, active compounds read low 1.02 | locus YDR069C, strain doa4, active compounds read low 1.02 | locus YDR101C, strain arx1, active compounds read low 0.995 | locus YDR137W, strain rgp1, active compounds read low 1.03 | locus YDR150W, strain NUM1, active compounds read low 1.03 | locus YDR159W, strain sac3, active compounds read low 1.04 | locus YDR162C, strain NBP2, active compounds read low 1.02 | locus YDR195W, strain ref2 1.08 | locus YDR297W, strain sur2, active compounds read low 1.02 | locus YDR318W, strain mcm21, active compounds read low 0.992 | locus YDR334W, strain swr1, active compounds read low 1.02 | locus YDR335W, strain msn5, active compounds read low 1.02 | locus YDR388W, active compounds read low 1.01 | locus YDR392W, strain spt3, active compounds read low 1.04 | locus YDR502C, strain sam2, active compounds read low 1.01 | locus YEL003W, strain gim4, active compounds read low 1.02 | locus YEL037C, strain rad23, active compounds read low 1.02 | locus YEL061C, strain CIN8 (second series), active compounds read low 1.02 | locus YEL061C, strain CIN8, active compounds read low 1.01 | locus YER015W, strain faa2, active compounds read low 1.03 | locus YER016W, strain bim1, active compounds read low 1.02 | locus YER110C, active compounds read low 1.01 | locus YER111C, strain swi4, active compounds read low 1.01 | locus YER155C, strain BEM2 (second series), active compounds read low 1 | locus YER155C, strain BEM2, active compounds read low 1.02 | locus YER167W, strain BCK2, active compounds read low 1.04 | locus YFR010W, strain ubp6, active compounds read low 1.03 | locus YGL078C, strain dbp3, active compounds read low 1.02 | locus YGL086W, strain mad1, active compounds read low 1.01 | locus YGL167C, strain pmr1, active compounds read low 1.03 | locus YGL173C, strain kem1, active compounds read low 1.02 | locus YGL227W, strain vid30, active compounds read low 1.03 | locus YGL240W, strain doc1, active compounds read low 1.02 | locus YGL248W, strain PDE1, active compounds read low 1.02 | locus YGL253W, strain hxk2, active compounds read low 1.02 | locus YGR078C, strain PAC10, active compounds read low 0.997 | locus YGR135W, strain pre9, active compounds read low 0.978 | locus YGR229C, strain SMI1, active compounds read low 1.04 | locus YGR252W, strain gcn5, active compounds read low 0.825 | locus YHR013C, strain ard1, active compounds read low 1.08 | locus YHR027C, strain rpn1, active compounds read low 1.03 | locus YHR030C, strain SLT2, active compounds read low 1.02 | locus YHR079C, strain IRE1 (second series), active compounds read low 0.998 | locus YHR094C, strain hxt1, active compounds read low 1.01 | locus YHR129C, strain ARP1, active compounds read low 1.01 | locus YHR142W, strain chs7, active compounds read low 1.03 | locus YHR200W, strain rpn10, active compounds read low 0.997 | locus YIL066C, strain RNR3, active compounds read low 1.01 | locus YIL073C, strain SPO22, active compounds read low 1.04 | locus YIL125W, strain kgd1, active compounds read low 1.02 | locus YIR030C, strain dcg1, active compounds read low 1.01 | locus YJL092W, strain hpr5, active compounds read low 1.02 | locus YJL095W, strain BCK1 (second series), active compounds read low 1.02 | locus YJL095W, strain BCK1, active compounds read low 0.991 | locus YJL115W, strain asf1, active compounds read low 1.01 | locus YJL129C, strain trk1, active compounds read low 1.06 | locus YJL134W, strain LCB3, active compounds read low 1.02 | locus YJL154C, strain vps35, active compounds read low 1.03 | locus YJL164C, strain tpk1, active compounds read low 1.03 | locus YJL166W, strain qcr8, active compounds read low 1.02 | locus YJL168C, strain set2, active compounds read low 1.01 | locus YJL187C, strain SWE1 (second series), active compounds read low 1.01 | locus YJL187C, strain SWE1, active compounds read low 1.02
